We go through 25 compounds from article PMC6925144, “A prospective compound screening contest identified broader inhibitors for Sirtuin 1” (Scientific Reports, 2019).

Whole data set: some 3,200 compounds, median “TSA(with NAD+) / Primary screening (TSA) / delta Tm (K)” near -0.04, cut for the highest 2% near 0.37. Many of the other results were omitted from the sample, so the highest values are more common in it than they were.

NAD-dependent deacetylase Sirtuin 1, sequence (Q96EB6 2-747 limits assumed): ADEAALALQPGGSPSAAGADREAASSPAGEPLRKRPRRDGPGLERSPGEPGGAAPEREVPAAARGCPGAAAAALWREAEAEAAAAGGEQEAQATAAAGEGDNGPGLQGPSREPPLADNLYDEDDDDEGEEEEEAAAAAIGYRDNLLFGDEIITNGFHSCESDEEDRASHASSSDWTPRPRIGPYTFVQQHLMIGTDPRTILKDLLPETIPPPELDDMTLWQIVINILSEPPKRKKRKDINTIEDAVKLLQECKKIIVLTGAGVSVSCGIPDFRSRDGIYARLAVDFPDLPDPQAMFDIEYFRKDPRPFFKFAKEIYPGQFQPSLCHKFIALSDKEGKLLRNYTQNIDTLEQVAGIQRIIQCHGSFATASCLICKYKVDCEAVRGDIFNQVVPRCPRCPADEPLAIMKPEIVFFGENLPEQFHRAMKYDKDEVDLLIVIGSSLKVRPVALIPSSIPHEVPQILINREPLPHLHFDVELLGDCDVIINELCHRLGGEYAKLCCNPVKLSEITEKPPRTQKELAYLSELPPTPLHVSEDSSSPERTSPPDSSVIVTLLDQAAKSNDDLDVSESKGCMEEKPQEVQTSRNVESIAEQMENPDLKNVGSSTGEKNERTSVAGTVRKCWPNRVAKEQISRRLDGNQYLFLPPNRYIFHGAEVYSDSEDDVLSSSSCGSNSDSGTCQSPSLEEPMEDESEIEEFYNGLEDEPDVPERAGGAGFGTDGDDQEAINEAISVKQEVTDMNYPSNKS

This assay deals with NAD-dependent deacetylase Sirtuin 1 (human, UniProt Q96EB6). Nature of the assay: primary screen, delta tm. Also on record: single well (n = 1, as 'the same TSA'). Particulars: 10 µM. As for the experimental part:
A total of 3,192 compounds extracted from the proposed lists were first screened by thermal shift assay (TSA), which determined a melting temperature shift (ΔTm) of Sirtuin 1 upon the addition of a test compound at a concentration of 10 µM (n = 1) with primary hit criteria of ΔTm > 0.45 K or ΔTm < −1.5 K. Primary hits (48 compounds) were retested in the same assay at three concentrations (5, 10, 20 µM, n = 4) for hit confirmation and for dose-dependency check. Secondary hits (41 compounds) were checked their selectivity for Sirtuin 1 based on counterscreening on unrelated protein targets (bovine carbonic anhydrase (CA) and recombinant SH2 domain of hABL1 kinase (ABL1)) at three different concentrations (5, 10, 20 µM, n = 4), which yielded 38 hit compounds, hereafter referred to as TSA hits. The TSA screening above was conducted in the absence of NAD+. As noted, the structure of Sirtuin 1 is different in the presence of NAD+ and substrate. The chemical profile of TSA hits found from the different conditions could be different. […] As a result, 39 TSA hits were found.
`Cc1n[nH]c(=O)c(C(=O)NNC(=O)CC23CC4CC(CC(C4)C2)C3)c1C`: the “TSA(with NAD+) / Primary screening (TSA) / delta Tm (K)” value came out at 0.19 K.

`O=C(COC(=O)C1=COCCO1)Nc1cccc2c1C(=O)c1ccccc1C2=O`: the “TSA(with NAD+) / Primary screening (TSA) / delta Tm (K)” value is given as 0.01 K.

For `COc1cc(OC)c(OC)cc1C=C1C(=O)NC(=S)NC1=O`, the “TSA(with NAD+) / Primary screening (TSA) / delta Tm (K)” value is reported as -0.16 K.

For the compound `CN(c1ccccc1)S(=O)(=O)c1cccc(NC(=O)CNc2cccc3ccccc23)c1`, the “TSA(with NAD+) / Primary screening (TSA) / delta Tm (K)” value is 0.41 K.

On to `CCc1c(C)c(C#N)c2nc3ccccc3n2c1Cl`, for which the “TSA(with NAD+) / Primary screening (TSA) / delta Tm (K)” value came out at -0.05 K.

For `O=C(Nc1ccc(Oc2ncccn2)cc1)c1ccc(S(=O)(=O)Nc2ccc(F)cc2)cc1`, the “TSA(with NAD+) / Primary screening (TSA) / delta Tm (K)” value was 0.06 K.

For `NC(=O)C1CCCN(c2ncnc3sc4c(c23)CCCC4)C1` (stereo not shown), the “TSA(with NAD+) / Primary screening (TSA) / delta Tm (K)” value is -0.15 K.

For the compound `Cc1ccc(C(=O)OCc2ccc(C(=O)Nc3ccccc3)cc2)cc1`, the “TSA(with NAD+) / Primary screening (TSA) / delta Tm (K)” value is listed as -0.18 K.

`Cc1ccc(NC(=O)COC(=O)c2ccc(-n3nnc4ccccc43)c([N+](=O)[O-])c2)cc1C`: the “TSA(with NAD+) / Primary screening (TSA) / delta Tm (K)” value came to 0.35 K.

Regarding `Cc1csc2c(N3CC4CCCN4CC3C)ncnc12` (stereo not shown), the “TSA(with NAD+) / Primary screening (TSA) / delta Tm (K)” value stood at -0.19 K.

Take `CCCN1CCN(CCCOc2ccccc2)CC1`: the “TSA(with NAD+) / Primary screening (TSA) / delta Tm (K)” value was -0.12 K.

For the compound `Cn1c(=O)c2ccccc2n2c(COC(=O)Cn3nc(-c4ccc(F)cc4)oc3=O)nnc12`, the “TSA(with NAD+) / Primary screening (TSA) / delta Tm (K)” value is reported as -0.03 K.

`Cc1sc2nc(CSc3ccccc3)nc(N3CCC(C(N)=O)CC3)c2c1C`: the “TSA(with NAD+) / Primary screening (TSA) / delta Tm (K)” value came to 0.49 K.

With `COc1ccc(N(C)S(=O)(=O)c2cccc(C(=O)Nc3ccc(Br)cc3F)c2)cc1`, the “TSA(with NAD+) / Primary screening (TSA) / delta Tm (K)” value is reported as 0.36 K.

On to `O=C(CN1CCCCCC1=O)N1CCN(c2cnccn2)CC1`, for which the “TSA(with NAD+) / Primary screening (TSA) / delta Tm (K)” value was determined as -0.04 K.

With `CN(C)Cc1ccc(C(=O)Nc2cccc(C(=O)NC3CC3)c2)cc1`, the “TSA(with NAD+) / Primary screening (TSA) / delta Tm (K)” value was 0.01 K.

With `CC(C(=O)NC(c1ccccc1)C1CC1)n1cnc2ccccc21` (stereo not shown), the “TSA(with NAD+) / Primary screening (TSA) / delta Tm (K)” value is reported as 0.05 K.

With `O=S(=O)(c1ccc(C(F)(F)F)cc1)N1CCNCC1`, the “TSA(with NAD+) / Primary screening (TSA) / delta Tm (K)” value was 0.03 K.

With `Cc1ccc(C23CC4CC(CC(C(=O)OC(C)C(=O)Nc5ccc(S(N)(=O)=O)cc5)(C4)C2)C3)cc1C` (stereo not shown), the “TSA(with NAD+) / Primary screening (TSA) / delta Tm (K)” value is 0.43 K.

Regarding `Cc1nc(N2CCC(C(N)=O)CC2)c2c3c(sc2n1)CCCC3`, the “TSA(with NAD+) / Primary screening (TSA) / delta Tm (K)” value was found to be 0.57 K.

As for `CN(c1cccc(Cl)c1)S(=O)(=O)c1cccc(C(=O)Nc2cccc(C#N)c2)c1`, the “TSA(with NAD+) / Primary screening (TSA) / delta Tm (K)” value was determined as 0.45 K.

For `COc1ccc(C(=O)NCCc2ccc(-c3csc(C)n3)s2)cc1`, the “TSA(with NAD+) / Primary screening (TSA) / delta Tm (K)” value is recorded as -0.09 K.

`Cc1ccc(C(=O)Nc2nc3ccc(NS(=O)(=O)c4ccc5c(c4)CCC(=O)N5)cc3s2)s1`: the “TSA(with NAD+) / Primary screening (TSA) / delta Tm (K)” value stood at 0.46 K.

With `OC(CNc1ncccn1)c1ccc(Cl)cc1` (stereo not shown), the “TSA(with NAD+) / Primary screening (TSA) / delta Tm (K)” value was -0.04 K.

As for `O=C(CCc1ccccc1)NC1CCN(c2ccc([N+](=O)[O-])c3cccnc23)CC1`, the “TSA(with NAD+) / Primary screening (TSA) / delta Tm (K)” value turned out to be -0.21 K.
